From PubChem BioAssay AID372 (MTDP, 2006)
Hit rate of the full screen: of about 100,000 compounds, about 770 (0.77%) were called active. This is one part of a sample in which actives are shown more often than they occur. Unmarked numbers belong to inactive results. Rule as the data show it: active = inhibition above about 50%; inactive = the rest.

biological target: Gag-Pol polyprotein (Human immunodeficiency virus type 1 group M subtype B (isolate HXB2)) (UniProt P04585); assay: RNase H inhibition, HIV 1 Gag Pol polyprotein, FRET biochemical assay, screening (AID 372); conditions: HIV-1 RT RNase H, FRET RNA/DNA substrate fluorescence; at 10 µM; hits give high values

SMILES	inhibition
COc1ccc(C=Nc2ccc(Cl)c(Cl)c2)c2ccccc12	32%
O=C(c1cccc(Br)c1)N1N=C(c2ccccc2)CC1(O)C(F)(F)F (configuration not stated)	50% (active)
O=C(Nc1ccc2nn(-c3ccccc3)nc2c1)c1ccc([N+](=O)[O-])cc1	12%
Cc1cc(C(=O)Nc2ccc(S(=O)(=O)Nc3nccs3)cc2)ccc1[N+](=O)[O-]	6%
O=C(NC(=S)Nc1cc([N+](=O)[O-])ccc1Cl)c1cccc(Cl)c1	45%
Oc1ccc(Cl)cc1-c1cc(-c2ccc(Cl)cc2)n[nH]1	0%
O=C1NC(=S)S/C1=C/c1cccc(OCc2ccccc2)c1	29%
CC1=C(C#N)C(c2ccccc2C(F)(F)F)C2=C(CCCC2=O)N1 (configuration not stated)	12%
S=C(NCCC(c1ccccc1)c1ccccc1)Nc1ccc(Cl)cc1Cl	12%
CC1CCN(C(=O)c2ccc(N(C)S(=O)(=O)c3ccccc3)cc2)CC1	51% (active)
O=[N+]([O-])c1ccc(Cl)c(C=Nn2c(-c3ccc(Cl)cc3Cl)n[nH]c2=S)c1	16%
CC(C)(C)c1ccc(S(=O)(=O)N=C2C=CC(=O)C=C2)cc1	20%
Cc1cc([N+](=O)[O-])ccc1NC(=O)c1c(C)c(C)c(C)c(C)c1C	10%
COc1ccc(OC)c(NC(=O)c2ccc(Cl)cc2)c1	8%
Oc1ccc(Br)cc1-c1nc(-c2ccccc2)c(-c2cccs2)[nH]1	9%
CC1CCN(C(=O)CN2C(=O)c3cccc4cccc(c34)C2=O)CC1	7%
COc1ccc(C2/C(=C(/O)c3ccc(Cl)cc3)C(=O)C(=O)N2CCCC(=O)O)cc1 (configuration not stated)	4%
O=[N+]([O-])c1cc(C=Nn2c(-c3ccc(Cl)cc3Cl)n[nH]c2=S)ccc1Cl	37%
CCOc1cc(/C=C2\SC(=S)N(C)C2=O)ccc1O	22%
CCOC(=O)C1=C(C)NC2=C(C(=O)CC(c3ccc(OC)cc3)C2)C1c1ccc(OC)c(OC)c1 (configuration not stated)	11%
O=C(NCC1CCCO1)/C(=C/c1cccc(Oc2ccccc2)c1)NC(=O)c1ccccc1 (configuration not stated)	0%
Clc1ccc(-c2nnc(-c3ccc4c(c3)OCO4)o2)c(Cl)c1	3%
O=C(O)c1cccc(-c2ccc(/C=C3\SC(=S)N(c4ccc([N+](=O)[O-])cc4)C3=O)o2)c1	12%
CCN(CC)C(=O)C1CN(S(=O)(=O)c2ccccc2)CCN1S(=O)(=O)c1ccccc1 (configuration not stated)	54% (active)

SMILES	inhibition
CCOc1ccccc1OCCCCOc1c(Cl)cc(C)cc1Cl	23%
CCOC(=O)c1c(NC(=O)c2cc(-c3ccc(C(C)C)cc3)nc3ccccc23)sc(C(N)=O)c1C	55% (active)
COc1ccc(C(=O)NC(=S)Nc2cc(-c3nc4ccccc4s3)ccc2Cl)cc1	50% (active)
O=C1c2ccccc2C(=O)N1CCc1nc2ccccc2c(=O)n1-c1ccccn1	61% (active)
COC(=O)C(=Cc1cc(Br)c(OCc2ccc([N+](=O)[O-])cc2)c(OC)c1)C(=O)OC	12%
O=C(Nc1ccc(Cl)cc1)C1CC(=O)N(c2cccc([N+](=O)[O-])c2)C1 (configuration not stated)	4%
COc1ccc(NC(=O)c2c(NC(=O)c3ccco3)sc3c2CCC3)cc1	15%
Nc1nonc1C(=Nc1ccccc1)NOCc1ccc(Cl)cc1Cl	32%
COc1ccc(C(=O)Nc2ccc(Cc3ccncc3)cc2)cc1OC	6%
O=C(O)c1ccc(C(=O)Nc2ccccc2Oc2ccccc2)c(C(=O)O)c1	6%
COc1cccc(OCCn2cc(C=C3C(=O)NC(=S)NC3=O)c3ccccc32)c1	57% (active)
COc1ccc(OC)c(/C=C2\SC(N3CCCCCC3)=NC2=O)c1	11%
Cc1ccc(NC(=S)NC(=O)/C=C/c2ccccc2)cc1C	9%
COC(=O)C1=C(C(=O)OC)SC(=C2C(=S)C(C)(C)Nc3ccc(C)cc32)S1	28%
O=c1c(-c2ccccc2Cl)coc2cc(O)ccc12	19%
c1ccc(N2N=C(c3cccs3)CC2c2cccs2)cc1 (configuration not stated)	6%
Cc1sc2nc(SCC(=O)c3ccc(O)c(O)c3)[nH]c(=O)c2c1C	75% (active)
COc1cccc(OCCOc2ccc(Br)cc2/C=C2/SC(=S)NC2=O)c1	55% (active)
Cc1ccc(S(=O)(=O)/N=C2/C=C(N3CCOCC3)C(=O)c3ccccc32)cc1	5%
CCc1ccc(/C=C2\SC(=O)NC2=O)cc1	4%
O=C(Cc1ccccc1Cl)c1ccc(O)cc1O	7%
CCN(CC)c1nc2c(s1)C(=O)CC(C)(C)C2	0%
COc1ccc(-c2nc3ccccc3o2)cc1NC(=S)NC(=O)c1ccccc1C	53% (active)
